dFosB act = enhances mouse delta FosB homodimer DNA binding; P13346; purified delta FosB, TAMRA-CDK5 oligo fluorescence polarization; percent of positive-control signal above neutral wells; activation, % at 25 µM; 340,000 compounds, 0.99% hits; AID 493131;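 active = mean activation above about 17%, with every replicate also reaching it, limit read from the data, passing the limit was not always enough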
Target sequence (P13346 whole entry, looked up): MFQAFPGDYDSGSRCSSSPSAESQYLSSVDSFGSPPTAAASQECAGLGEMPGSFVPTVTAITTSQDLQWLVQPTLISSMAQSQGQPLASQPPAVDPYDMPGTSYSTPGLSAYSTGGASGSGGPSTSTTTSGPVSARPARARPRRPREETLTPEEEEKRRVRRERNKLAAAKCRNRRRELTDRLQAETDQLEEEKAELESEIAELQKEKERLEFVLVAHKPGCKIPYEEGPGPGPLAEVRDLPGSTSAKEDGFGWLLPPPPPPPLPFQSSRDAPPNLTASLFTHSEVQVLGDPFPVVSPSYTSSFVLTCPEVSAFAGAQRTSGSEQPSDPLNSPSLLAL
MEKK2 WT-MEK5 = raises or lowers MEK5 binding to wildtype human MEKK2 PB1 domain; binding response (% of control), % at 10 µM; bead flow cytometry, Alexa488-MEK5 binding to MEKK2 WT; actives lie on both sides; AID 1531; 290,000 compounds, 1.1% hits; Q9Y2U5; in the data active = binding response below about 67% or above about 130%
FID counter = fluorescent intercalator displacement, NS3 helicase counter-screen; DNA fluorescent intercalator displacement, fluorescence; inhibition, % at 7.9 µM; 290,000 compounds, 0.17% hits; in the data active = inhibition above about 37%;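 also: 0% = vehicle and 100% = reference compound; higher means more ethidium bromide displaced from hairpin DNA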
MEKK3 PB1 HTS = MEKK3-MEK5 PB1 interaction, increase or decrease. binding response (% of control), % at 10 µM. bead-based flow cytometry, Alexa488-MEK5 binding to MEKK3; actives lie on both sides; 0 = blocked by unlabeled MEK5, 100 = vehicle. AID 1529. 290,000 compounds, 1.4% hits;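 active = binding response more than 3 SD above or below the average of its plate-row segment, actives on both sides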;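 also: Alexa488 bead fluorescence after subtracting the streptavidin-only scavenger bead signal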
MEKK2mut PB1 HTS = signal of MEK5 binding to mutant human MEKK2 PB1 domain | AID 1530 | bead flow cytometry, Alexa488-MEK5 binding to MEKK2 mutant | percent response, % at 10 µM | 290,000 compounds, 0.35% hits; in the data active = percent response above about 24%, passing the limit was not always enough
MEKK2wt confirm = raises or lowers MEK5 binding to wildtype human MEKK2, retest; bead flow cytometry, Alexa488-MEK5 binding to MEKK2 WT; actives lie on both sides; shares compounds with MEKK3 PB1 HTS; 5,900 compounds, 2.4% hits; binding response (% of control), % at 10 µM; in the data active = binding response below about 16% or above about 210%; inactive = in between
MEKK2mut confirm = signal of MEK5 binding to mutant human MEKK2, retest | bead flow cytometry, Alexa488-MEK5 binding to MEKK2 mutant | AID 1893 | percent response, % at 10 µM | shares compounds with MEKK3 PB1 HTS | 5,900 compounds, 2% hits; in the data active = percent response mostly above about 71%, no sharp cut-off; inactive = mostly below about 38%;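 also: higher means compound restores mutant binding toward wildtype level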
MEKK3-MEK5 inh = confirmation of inhibitors of MEK5 binding to human MEKK3; shares compounds with MEKK3 PB1 HTS; bead flow cytometry, Alexa488-MEK5 binding to MEKK3; active compounds read low; binding response (% of control), % at 10 µM; 5,900 compounds, 1.8% hits; AID 1894;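 active = binding response below 72% of control, or above a set upper limit, though filed actives all read lower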;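 also: 100% = DMSO only wells and 0% = binding blocked by excess unlabeled MEK5; lower values mean stronger disruption of MEK5 binding to MEKK3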
An asterisk follows results filed as active; [ ] = dose if it differs, or a comment. A selection: hits, their analogues and other compounds. The true share with any hit is near 2.9%.

For CCO[C@H]1c2c(ccc3ccc(=O)oc23)OC(C)(C)[C@@H]1O the results were dFosB act -3.
`COc1ccccc1C1CN=NC12CCCc1ccccc1C2=O` (stereo unspecified) gave dFosB act -15, MEKK2 WT-MEK5 33*[inhibitor], FID counter -17, MEKK3 PB1 HTS 24*[inhibitor], MEKK2mut PB1 HTS -13, MEKK2wt confirm 106, MEKK2mut confirm 5 and MEKK3-MEK5 inh 103.
Cc1cc(-c2n[nH]c(=S)n2/N=C/C=C/c2ccccc2)n[nH]1 was read as dFosB act 1, MEKK2 WT-MEK5 105, FID counter -4, MEKK3 PB1 HTS 153*, MEKK2mut PB1 HTS 0, MEKK2wt confirm 103, MEKK2mut confirm 10 and MEKK3-MEK5 inh 105.
`CCN(CC(=O)NCc1cccs1)C(=O)c1ccc(Cl)c(Cl)c1` gave dFosB act -2.
`COc1ccc(CCNc2cc(C)nc3c(-c4ccc(Cl)cc4)cnn23)cc1OC` gave dFosB act -15, MEKK2 WT-MEK5 109, FID counter -10, MEKK3 PB1 HTS 136*, MEKK2mut PB1 HTS 0, MEKK2wt confirm 101, MEKK2mut confirm -2 and MEKK3-MEK5 inh 104.
For O=C(COC(=O)c1ccccc1)Nc1ccccc1Br the results were dFosB act 2, MEKK2 WT-MEK5 54*[inhibitor], FID counter -9, MEKK3 PB1 HTS 46*[inhibitor], MEKK2mut PB1 HTS -16, MEKK2wt confirm 41, MEKK2mut confirm -29 and MEKK3-MEK5 inh 85.
Screening O=C(CSc1ncnc2scc(-c3ccccc3)c12)N1CCN(c2ccccc2F)CC1 returned dFosB act -9, MEKK2 WT-MEK5 90, FID counter -11, MEKK3 PB1 HTS 91 and MEKK2mut PB1 HTS -1.
Screening CCC(NC(=O)c1ccc(C#CC2(O)CCCCC2)cc1)C(=O)O (stereo unspecified) returned dFosB act -3, MEKK2 WT-MEK5 100, FID counter -12, MEKK3 PB1 HTS 104 and MEKK2mut PB1 HTS 2.
Cc1nc(C)c(C(=O)NNS(=O)(=O)c2ccccc2)s1 was read as dFosB act -7, MEKK2 WT-MEK5 107, FID counter -3, MEKK3 PB1 HTS 140*, MEKK2mut PB1 HTS 0, MEKK2wt confirm 100, MEKK2mut confirm 0 and MEKK3-MEK5 inh 103.
For CCOC(=O)CC(NC(=O)Cn1nnc(-c2ccccc2Cl)n1)c1ccc(OC)cc1 (stereo unspecified) the results were dFosB act -1, MEKK2 WT-MEK5 94, FID counter -14, MEKK3 PB1 HTS 96 and MEKK2mut PB1 HTS -7.
For COc1ccc(CCNC(=O)CC2SC(=NCCC(C)C)NC2=O)cc1OC (stereo unspecified) the results were dFosB act -1, MEKK2 WT-MEK5 107, FID counter -24, MEKK3 PB1 HTS 150*, MEKK2mut PB1 HTS 0, MEKK2wt confirm 102, MEKK2mut confirm 4 and MEKK3-MEK5 inh 103.
For Cc1cc(-c2nnnn2-c2cc(Cl)cc(Cl)c2)no1 the results were dFosB act inconclusive, MEKK2 WT-MEK5 112, FID counter 0, MEKK3 PB1 HTS 131*, MEKK2mut PB1 HTS 26, MEKK2wt confirm 99, MEKK2mut confirm -9 and MEKK3-MEK5 inh 101.
For COc1ccc(OC)c(N(CC(=O)Nc2ccccc2)S(C)(=O)=O)c1 the results were dFosB act -2, MEKK2 WT-MEK5 101, FID counter -11, MEKK3 PB1 HTS 100 and MEKK2mut PB1 HTS 3.
For COc1cc(NS(C)(=O)=O)ccc1Nc1c2ccccc2nc2ccccc12 the results were dFosB act 10.

Screening results (PubChem BioAssay)
